Compound activity from PubChem.
beta cell repl – inducers of MIN6 beta-cell proliferation, primary screen, ATP luminescence, uHTS; AID 2380, 2010; proliferation, % at 10 µM; MIN6 cells proliferation, ATPlite luminescence, 48 h; cells starved in 0.2% serum; 100% = growth in 10% serum; 0.29% of 330,000 active;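 active = compounds whose signal lies at least 3.5 SD above the mean of all wells on their plate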;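 also: 0% = DMSO-treated cells in low-serum medium and 100% = 10% serum control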
NTR1 agonist – agonists of human NTR1, primary screen, imaging, U2OS cells, beta-arrestin-GFP, high content | 0.17% of 330,000 active | Neurotensin receptor type 1 (Homo sapiens), P30989 | activation, % at 20 µM | AID 493036, 2011 | NTR1-U2OS beta-arrestin-GFP spot imaging, agonist mode;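 active = activation at or above 40% of the spot to cytoplasm intensity ratio, with at least 20 cells analyzed; inconclusive = wells under 20 cells, flagged as cytotoxic or low count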;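 also: 0% = DMSO without peptide and 100% = 100 nM NTR1 peptide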
Target sequence (P30989 whole entry, looked up): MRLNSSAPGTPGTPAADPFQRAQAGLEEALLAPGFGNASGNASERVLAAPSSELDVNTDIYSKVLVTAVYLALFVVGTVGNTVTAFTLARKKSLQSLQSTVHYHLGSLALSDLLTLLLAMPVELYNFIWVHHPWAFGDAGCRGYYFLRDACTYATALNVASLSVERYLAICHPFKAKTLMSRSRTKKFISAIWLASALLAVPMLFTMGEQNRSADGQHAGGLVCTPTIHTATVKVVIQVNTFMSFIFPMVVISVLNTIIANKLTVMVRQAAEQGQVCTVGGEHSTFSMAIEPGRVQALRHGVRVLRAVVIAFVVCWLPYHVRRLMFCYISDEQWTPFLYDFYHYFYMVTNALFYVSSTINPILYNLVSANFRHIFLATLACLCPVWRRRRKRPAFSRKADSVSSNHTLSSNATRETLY
GRK2 inh – compounds blocking aptamer binding on GRK2 – biochemical, human GRK2, bead flow cytometry, HTS, primary screen | inhibition of aptamer binding, % at 10 µM | FAM-aptamer displacement from GRK2 | AID 488847, 2010 | 0.59% of 330,000 active | Beta-adrenergic receptor kinase 1 (Homo sapiens), P25098;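 active = inhibition of aptamer binding above 40%, roughly 3 SD of noise, on plates passing a quality check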;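 also: median bead fluorescence of bound FAM aptamer so fluorescent compounds give negative values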
Platelet DG rel – inhibitors of platelet dense granule secretion, primary screen, cell-based, MLPCN, human platelets. AID 1663, 2009. 0.22% of 300,000 active. human platelet-rich plasma, SFLLRN dense granule ATP release, luminescence. inhibition, %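 (compounds screened at 7.5 µM in platelet-rich plasma)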;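 active = mean replicate score, as percent of positive control, at or above 50; inconclusive = mean below 50 but at least one replicate at or above 50; inactive = mean and every replicate below 50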
Active calls of the source: *. Rows were chosen to be rich in hits. Some 1.2% of all compounds tested hit in one or more screens of this group.

Results for Cc1ccc(-c2nc3ccccc3[nH]2)s1 ?
beta cell repl: -3.9; NTR1 agonist: -1.1; GRK2 inh: 0.0; Platelet DG rel: 59.0*

Results for Cc1cc(NC(=O)c2cccs2)n(-c2nc3ccccc3[nH]2)n1 ?
beta cell repl: -2.4; NTR1 agonist: 7.7; GRK2 inh: 0.0; Platelet DG rel: -2.4

What do the screens show for `COc1ccc(C2CC(c3ccccc3C(F)(F)F)=NN2c2ccc(S(N)(=O)=O)cc2)cc1` (configuration not stated)?
NTR1 agonist: 9.9; GRK2 inh: 4.0

Results for CCOC(=O)NC(O)C(=O)c1cccs1 (configuration not stated) ?
beta cell repl: 5.0*; NTR1 agonist: -1.6; GRK2 inh: 0.0; Platelet DG rel: -3.4

How did O=C1NC(Cc2ccccc2)c2nc3ccc(Br)cc3c(=O)n2-c2cc(Cl)ccc21 (configuration not stated) do in these assays?
beta cell repl: -3.9; NTR1 agonist: -1.1; GRK2 inh: 6.0

What do the screens show for `COc1ccc(/C=N/Nc2nccnc2Cl)c(OC)c1`?
beta cell repl: 2.9; NTR1 agonist: -0.1; GRK2 inh: 1.0; Platelet DG rel: 54.4*

What do the screens show for `CCn1c2ccccc2c2cc(NC(=O)CSc3nnc(-c4cccc(Cl)c4)o3)ccc21`?
beta cell repl: -6.2; NTR1 agonist: 2.1; GRK2 inh: 0.0; Platelet DG rel: 61.1*

What do the screens show for `O=C(Nc1ccccc1)Nc1ccc(C(=O)N2CCCC2)cc1`?
beta cell repl: -4.5; NTR1 agonist: 0.0; GRK2 inh: 4.0; Platelet DG rel: 58.1*

Results for O=C(CNC(=O)/C=C/c1ccco1)N=Nc1c(O)[nH]c2ccccc12 ?
beta cell repl: -2.6; NTR1 agonist: 0.7; GRK2 inh: 50.0*; Platelet DG rel: 5.0

How did CCOc1ccc(S(=O)(=O)NCCC(=O)N2CCCN(C)CC2)cc1 do in these assays?
beta cell repl: 2.9; NTR1 agonist: -0.5; GRK2 inh: 0.0; Platelet DG rel: 50.6*

What do the screens show for `CCOc1ccc(N(CC(=O)Nc2ccc(OC)cc2OC)S(=O)(=O)c2c(C)[nH]c(=O)[nH]c2=O)cc1`?
beta cell repl: -3.2; NTR1 agonist: 0.1; GRK2 inh: 0.0; Platelet DG rel: -3.9

Results for O=C(CO/N=C/c1ccc(OC(F)F)cc1)N1CCc2ccccc21 ?
beta cell repl: -2.1; NTR1 agonist: -1.1; GRK2 inh: 100.0*; Platelet DG rel: -7.9

Results for COc1ccc(N(CC(=O)Nc2cccc(C)c2)S(=O)(=O)c2c(C)n[nH]c2C)cc1 ?
beta cell repl: -4.2; NTR1 agonist: -0.7; GRK2 inh: 0.0; Platelet DG rel: -6.3

How did COc1cc(CN2CCN(Cc3ccc(C(F)(F)F)cc3)CC2)cc(OC)c1OC do in these assays?
beta cell repl: -1.5; NTR1 agonist: 1.9; GRK2 inh: 1.0; Platelet DG rel: -2.7

How did COCCNC(=O)c1ccc(C)c(NC(=O)C2=C(C)OCCS2)c1 do in these assays?
beta cell repl: -1.5; NTR1 agonist: -0.3; GRK2 inh: 5.0; Platelet DG rel: 1.3

What do the screens show for `Cn1c(=O)oc2cc(S(=O)(=O)NC3CCN(Cc4ccccc4)CC3)ccc21`?
beta cell repl: 1.4; NTR1 agonist: 1.1; GRK2 inh: 3.0; Platelet DG rel: 52.1*

How did Cc1[nH]c(=S)c(C#N)c(C)c1CCC#N do in these assays?
beta cell repl: 2.0; NTR1 agonist: 0.7; GRK2 inh: 0.0; Platelet DG rel: 75.8*

What do the screens show for `CCOc1ccccc1N1CC(C(=O)Nc2nccs2)CC1=O` (configuration not stated)?
beta cell repl: -1.9; NTR1 agonist: 1.0; GRK2 inh: 0.0; Platelet DG rel: 51.7*

Results for O=C1c2c(O)ccc(O)c2C(=O)c2c(NCCNCCO)ccc(NCCNCCO)c21 ?
beta cell repl: -8.1; NTR1 agonist: 1.9; GRK2 inh: 99.0*

What do the screens show for `CCCCCNS(=O)(=O)c1cc2c3c(c1)CCC(=O)N3CCC2`?
beta cell repl: 0.1; NTR1 agonist: 0.1; GRK2 inh: 0.0; Platelet DG rel: -28.1

Results for O=C(N/C(=C\c1cccc(Br)c1)C(=O)N1CCCCC1)c1ccco1 ?
beta cell repl: 2.2; NTR1 agonist: 1.0; GRK2 inh: 0.0; Platelet DG rel: 3.5

What do the screens show for `COc1ccc(-[n+]2c(C)cc(/C=C3\Sc4ccccc4N3C)cc2C)cc1`?
beta cell repl: -6.1; NTR1 agonist: -4.6; GRK2 inh: 79.0*; Platelet DG rel: -3.5

What do the screens show for `NS(=O)(=O)c1ccc(NC(=O)c2ccc3c(c2)OCO3)cc1`?
beta cell repl: -2.4; NTR1 agonist: -2.0; GRK2 inh: 2.0; Platelet DG rel: 0.3
